This note sets out measurements from PubChem BioAssay (NCI).

Among the test systems are NCI-H23 lung; NCI-H226 lung; NCI-H322M lung; HOP-62 NSCLC; NCI-H460 lung; HOP-92 NSCLC; NCI-H522 lung; A549/ATCC NSCLC; 786-0 renal; COLO 205 colon.
Holding throughout (experiment): NCI-60 one-dose screen, 48 h (100 = growth as untreated, 0 = no growth, -100 = all killed)
What all share (conditions): 10 µM unless noted

Compounds without any hit were thinned out: in the full panel of roughly 83,000, 20% have a hit.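 Growth was measured after 48 h exposure to one concentration of compound in 96-well plates. Values under 10 count as active.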 Unmarked numbers belong to inactive results. Calls of active or inactive are those of the source.

As for `N=C(N)c1ccc(-c2ccc(-c3ccc(F)cc3)o2)o1`, the growth is 44.8% in the experiment with NCI-H23 lung; 69.7% with NCI-H226 lung; 42.4% in the experiment on NCI-H322M lung; 38.1% in the experiment on HOP-62 NSCLC; -13.7% (active) in the experiment on NCI-H460 lung; 16.2% in the experiment with HOP-92 NSCLC. Also, the growth with NCI-H522 lung is 37.4%; in the experiment on A549/ATCC NSCLC, 1.43% (active); in the experiment on 786-0 renal, 15.4%; in the experiment with COLO 205 colon, -76.5% (active).
Regarding `Cc1cc2c([nH]1)CSc1cc(S(=O)(=O)c3ccccc3)c(=O)[nH]c1-2`, the growth in the experiment with NCI-H23 lung is 11.4% [100 µM]; in the experiment on NCI-H226 lung, 32.6% [100 µM]; in the experiment with NCI-H322M lung, 47.1% [100 µM]; with HOP-62 NSCLC, 33% [100 µM]; in the experiment with NCI-H460 lung it was 4.49% [100 µM] (active); in the experiment on HOP-92 NSCLC, 16.3% [100 µM]. Further, the growth in the experiment on NCI-H522 lung is 23.3% [100 µM]; in the experiment on A549/ATCC NSCLC, 52.2% [100 µM]; in the experiment with 786-0 renal it was 21.5% [100 µM]; in the experiment on COLO 205 colon it was -40.5% [100 µM] (active).
Consider `O=Cc1ccc([N+](=O)[O-])s1`, for which the growth was 93.2% in the experiment with NCI-H23 lung; 105% in the experiment with NCI-H226 lung; 98.4% with NCI-H322M lung; 105% in the experiment on HOP-62 NSCLC; 106% in the experiment on NCI-H460 lung; 103% in the experiment on HOP-92 NSCLC. The growth in the experiment with NCI-H522 lung is 101%; with A549/ATCC NSCLC it was 95.2%; in the experiment on 786-0 renal it was 108%; in the experiment on COLO 205 colon, 107%.
For `COP(=O)(OC)C(C)(C)CC(=O)CC(C#N)(C#N)C(C#N)C#N`, the growth with NCI-H23 lung was 98.7%; in the experiment with NCI-H226 lung it was 92.9%; with NCI-H322M lung it was 99.3%; in the experiment on HOP-62 NSCLC, 98.1%; in the experiment on NCI-H460 lung, 112%; in the experiment with HOP-92 NSCLC, 55.9%. Besides, the growth in the experiment on NCI-H522 lung was 101%; in the experiment with A549/ATCC NSCLC, 104%; in the experiment with 786-0 renal, 105%; with COLO 205 colon it was 107%.
With `COc1ccc(C(=O)Nc2ncc(Cc3cccc(Cl)c3)s2)cc1OC`, the growth with NCI-H23 lung is 46.8%; in the experiment on NCI-H226 lung it was 42.2%; in the experiment with NCI-H322M lung, 39.6%; in the experiment on HOP-62 NSCLC, 4.67% (active); in the experiment with NCI-H460 lung it was 13.7%; in the experiment with HOP-92 NSCLC it was 54.6%. Besides, the growth is -11% (active) with NCI-H522 lung, 34% in the experiment on A549/ATCC NSCLC, 26.9% in the experiment on 786-0 renal and 1.48% (active) with COLO 205 colon.
For `O=C(Cn1cc(CN2CCCCCC2)nn1)Nc1ccc2c(ccn2Cc2ccccc2)c1`, the growth is 96.4% with NCI-H23 lung; 81.5% in the experiment with NCI-H226 lung; 94.8% with NCI-H322M lung; 80.6% in the experiment with HOP-62 NSCLC; 102% in the experiment with NCI-H460 lung; 64% in the experiment on HOP-92 NSCLC. The growth in the experiment with NCI-H522 lung is 86.9%; with A549/ATCC NSCLC, 92.3%; in the experiment with 786-0 renal, 87.8%; in the experiment with COLO 205 colon, 88.9%.
For `CC(C)c1ccc(COCc2cc(CN3CCCC3)c(O)c3ncccc23)cc1`, the growth in the experiment on NCI-H23 lung is 8.78% (active); in the experiment with NCI-H226 lung it was -6.04% (active); in the experiment on NCI-H322M lung it was 12.2%; with HOP-62 NSCLC, 2.49% (active); in the experiment with NCI-H460 lung, -40.8% (active); with HOP-92 NSCLC, -5.15% (active). In addition, the growth is -40.1% (active) in the experiment on NCI-H522 lung, 7.74% (active) in the experiment on A549/ATCC NSCLC, -15.4% (active) with 786-0 renal and 18.9% in the experiment on COLO 205 colon.
With `Cc1cc(N)c2cc(NC(=O)/C=C\c3ccccc3Cl)ccc2n1`, the growth in the experiment on NCI-H23 lung was -85.4% (active); with NCI-H226 lung, -70.7% (active); with NCI-H322M lung, -83.3% (active); in the experiment on HOP-62 NSCLC, -71.5% (active); in the experiment with NCI-H460 lung it was -78.3% (active); in the experiment with HOP-92 NSCLC it was -69.5% (active). Moreover, the growth in the experiment on NCI-H522 lung is -70.7% (active); in the experiment on A549/ATCC NSCLC, -43.5% (active); in the experiment with 786-0 renal, -81.3% (active); in the experiment with COLO 205 colon, -65.9% (active).
With `C1=CN2CC(c3ccccc3)=NNC2c2ccccc21` (stereo not given), the growth was 76.1% in the experiment with NCI-H23 lung; 63.3% in the experiment with NCI-H226 lung; 86.1% in the experiment with NCI-H322M lung; 72.4% in the experiment on HOP-62 NSCLC; 98% in the experiment with NCI-H460 lung; 76.7% in the experiment with HOP-92 NSCLC. Moreover, the growth with NCI-H522 lung is 75.5%; with A549/ATCC NSCLC, 95.1%; in the experiment on 786-0 renal it was 99.3%; in the experiment on COLO 205 colon, 113%.
Regarding `C#CCOc1cccc(Nc2ncnc3c(NC(=O)C=C)cccc23)c1`, the growth is 38.9% in the experiment with NCI-H23 lung; 52% with NCI-H226 lung; 54.9% in the experiment on NCI-H322M lung; 39% in the experiment on HOP-62 NSCLC; 12.8% in the experiment on NCI-H460 lung; 9.26% (active) with HOP-92 NSCLC. Further, the growth in the experiment with NCI-H522 lung is -5.23% (active); in the experiment with A549/ATCC NSCLC, 27.5%; with 786-0 renal, 14%; in the experiment on COLO 205 colon, 26.3%.
For the molecule `COc1ccc2[nH]cc(-c3nc(-c4cn(C)c5c(Cl)nccc45)cs3)c2c1`, the growth is 58.3% in the experiment on NCI-H23 lung; 40.8% with NCI-H226 lung; 75.5% with NCI-H322M lung; 56.6% in the experiment on HOP-62 NSCLC; 6.1% (active) in the experiment with NCI-H460 lung; 78.8% in the experiment on HOP-92 NSCLC. Further, the growth in the experiment with NCI-H522 lung was 13.9%; in the experiment with A549/ATCC NSCLC it was 33.8%; in the experiment with 786-0 renal it was 16.2%; with COLO 205 colon it was 32.9%.
With `O=C1C(Cl)=C(Nc2ccc(O)cc2)C(=O)N1Cc1ccc(Cl)cc1`, the growth in the experiment with NCI-H23 lung was 85.2%; in the experiment on NCI-H226 lung, 84.5%; with NCI-H322M lung it was 77%; with HOP-62 NSCLC, 84.2%; in the experiment on NCI-H460 lung it was 78.9%; with HOP-92 NSCLC, 69.7%. The growth in the experiment with NCI-H522 lung was 51.9%; in the experiment with A549/ATCC NSCLC, 71.6%; in the experiment on 786-0 renal, 70.6%; in the experiment with COLO 205 colon, 35.8%.
Consider `O=C(OCc1ccc2cccc(O)c2n1)N1CCN(C(=O)c2cc3cc(F)ccc3[nH]2)CC1`, for which the growth in the experiment with NCI-H23 lung is -22.8% (active); in the experiment with NCI-H226 lung, 56.9%; with NCI-H322M lung it was 60%; with HOP-62 NSCLC it was -29.7% (active); in the experiment with NCI-H460 lung, -47.6% (active); with HOP-92 NSCLC, -75.9% (active). The growth in the experiment on NCI-H522 lung was -63.2% (active); in the experiment with A549/ATCC NSCLC, -56.2% (active); with 786-0 renal, -87.1% (active); in the experiment with COLO 205 colon it was -77.4% (active).
